Screening data from PubChem BioAssay.
ST2 inh – IL1RL1 inhibition | AlphaLISA ST2-Fc/biotin-IL-33 interaction, 1 h | inhibition, % for hits at 17 µM | actives 2.3% (n = 78,000) | AID 1259354; in the data active = inhibition above about 30%
Target sequence (Q01638 whole entry, looked up): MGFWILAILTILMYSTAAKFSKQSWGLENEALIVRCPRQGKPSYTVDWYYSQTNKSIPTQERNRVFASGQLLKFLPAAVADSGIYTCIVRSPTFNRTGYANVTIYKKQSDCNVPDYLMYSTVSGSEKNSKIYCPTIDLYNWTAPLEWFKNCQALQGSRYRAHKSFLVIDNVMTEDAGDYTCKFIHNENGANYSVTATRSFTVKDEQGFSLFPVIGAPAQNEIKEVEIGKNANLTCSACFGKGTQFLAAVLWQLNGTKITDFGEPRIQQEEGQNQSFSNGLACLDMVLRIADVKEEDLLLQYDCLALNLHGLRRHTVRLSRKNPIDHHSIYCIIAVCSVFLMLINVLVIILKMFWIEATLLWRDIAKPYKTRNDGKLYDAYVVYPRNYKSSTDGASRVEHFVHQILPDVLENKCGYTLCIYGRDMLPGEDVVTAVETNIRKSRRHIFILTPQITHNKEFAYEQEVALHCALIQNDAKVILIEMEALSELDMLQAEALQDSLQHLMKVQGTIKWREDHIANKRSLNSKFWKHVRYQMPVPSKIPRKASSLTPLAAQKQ
Numbers without * were called inactive; i = inactive. The full list was thinned out, with hits kept by preference.

SMILES | ST2 inh
CCCc1nnc(C[C@@H]2C[C@@H](C(C)C)[C@H](CN(C)CCO)C=C2C)o1 | i
COCCNS(=O)(=O)c1cc(Br)cc2c1N(C(=O)C1CC1)CC2 | i
COc1ccc(C2CC(c3ccc(C)cc3)=NN2S(=O)(=O)c2ccccc2)cc1 (stereo not drawn) | i
Cc1ccc(C)c(Cn2c(CN3CCOCC3)nc3c2c(=O)[nH]c(=O)n3C)c1 | i
CCOc1ccc(C2=C/C(=C/c3ccccc3OC)C(=O)O2)cc1 | 46%*
N#C/C(=C\c1cccs1)c1nc(-c2cccs2)cs1 | 64%*
COC(=O)C1C(=O)C2=C(CC1C)NC(C)=C(C(=O)OC(C)C)C2c1cc(OC)ccc1OC (stereo not drawn) | i
Cc1cc(CN(C)c2ccc(C(=O)NCCC3CCCCN3C)cn2)on1 (stereo not drawn) | i
O=[N+]([O-])c1ccc2nn(-c3ccccc3)nc2c1 | i
COc1ccc(CNc2ccccc2[N+](=O)[O-])cc1 | 38%*
CCc1ncc(C(=O)NCc2cc(C)cc3c(C)c(C)[nH]c23)cn1 | i
CCc1ccc(NC(=O)c2ccc(N(Cc3ccccc3)S(C)(=O)=O)cc2)cc1 | i
CCOc1ccc(C2CC(c3ccccc3OC)n3ncnc3N2)cc1 (stereo not drawn) | i
O=C(c1ccccc1Cl)N1CCN(c2ccc([N+](=O)[O-])c(N3CCOCC3)c2)CC1 | i
O=c1[nH]c(/C=C\c2ccccc2Cl)c([N+](=O)[O-])c(=O)[nH]1 | i
CC(=O)Nc1ccc(S(=O)(=O)Nc2ccc(C(C)C)cc2)cc1 | i
Cc1cc(C(=O)N2CCC3(CCCN(Cc4cccc(F)c4F)C3)C2)nc(C)n1 (stereo not drawn) | i
CN(C(=O)N1CCN(C(=O)N(C)c2ccccc2)CC1)c1ccccc1 | i
CN(C)c1ccc(NC(=O)CC2Sc3ccc(C(F)(F)F)cc3NC2=O)cc1 (stereo not drawn) | i
CCC(C)Nc1nc(NC(C)C)nc(Oc2ccc(C(=O)OC)cc2)n1 (stereo not drawn) | i
CC(C)NC(=O)C[C@@H]1O[C@H](CNC(=O)Nc2cccc(F)c2)[C@@H](O)[C@H]1O | i
Clc1ccc(-c2nnc([C@H]3CCN(Cc4ccccc4Cl)C3)o2)cc1 | i
COc1cc(/C=C2/SC(=Nc3ccccc3)NC2=O)cc(Cl)c1O | 42%*
COC(=NS(=O)(=O)c1ccc(Cl)cc1)c1ccccc1 | i
CC1=C(C(=O)Nc2cccnc2)C(c2ccccc2F)n2ncnc2N1 (stereo not drawn) | i
SMILES | ST2 inh
COc1ccc2c(c1)N(C(=O)C(C)N1C(=O)c3ccccc3C1=O)C(C)(C)C=C2C (stereo not drawn) | i
Cc1ccsc1-c1nc(Cn2ccnc2-c2ccccn2)c(C)o1 | i
CC(C)Cn1nc(C(=O)N2CCCC2)c2c1CCC(NCCc1cccs1)C2 (stereo not drawn) | i
Cc1cccn2c(CC(=O)N(Cc3cnn(C)c3)C3CC3)cnc12 | i
CCCn1ncc(C(=O)N(CC)Cc2noc(C)n2)c1C | i
COC(=O)c1cc(O)c(OCc2ccccc2)c(O)c1 | i
CC(C(=O)O)n1c(Cc2ccccc2)n[nH]c1=O (stereo not drawn) | i
COc1ccc(-c2ncnn2-c2sc3c(c2C#N)CCCC3)cc1 | 44%*
Cc1ccc2oc(=O)c(-c3nc4ccccc4s3)cc2c1 | 36%*
COC(=O)CSC1=C(C#N)C(c2ccc(OC)c(OC)c2)CC(=O)N1 (stereo not drawn) | i
COc1ncccc1C(=O)N(CC1CCN(C2Cc3ccccc3C2)CC1)CC1CCCO1 (stereo not drawn) | i
COCCN1CCCC(O)(CN2CCSCC2)C1=O (stereo not drawn) | i
CCC(C)Nc1ncc(C(=O)OC)c2ccccc12 (stereo not drawn) | i
CCOc1ccc(CN2C(=O)CCC2(C)C(=O)NC2CCCCC2)cc1OC (stereo not drawn) | i
O=C(NC[C@H]1O[C@@H](CO)[C@@H](O)[C@H]1N1CCN(c2ccc(F)cc2)CC1)c1cccs1 | 74%*
CCNC(=O)c1cc2c(=O)n3ccccc3nc2n(C(C)CC)c1=N (stereo not drawn) | i
C/C(=C\C(=O)c1ccc(Cl)cc1)Nc1ccccc1O | 30%*
COc1cc(-c2ccc(NS(C)(=O)=O)c(OC)c2)ccc1NS(C)(=O)=O | i
CC1(C)CC(=O)C(C(C2=C(O)CC(C)(C)CC2=O)c2ccc([N+](=O)[O-])s2)C(=O)C1 (stereo not drawn) | 30%*
CC(C)CN1CC(C(=O)N2Cc3cnn(CCO)c3C2)CC1=O (stereo not drawn) | i
Cc1cc(N2C(=O)c3ccc([N+](=O)[O-])cc3C2=O)no1 | i
Oc1ccc(-c2csc(Nc3ncccn3)n2)cc1O | 44%*
CC(c1ccc(-c2ccc3nc(C4CC4)cc(C(=O)O)c3c2)cc1)N1CCOCC1 (stereo not drawn) | i
CC(C)(C)Sc1ccc(SC#N)s1 | i
O=C(Nc1ccc2c(c1)Cc1ccccc1-2)c1ccccc1 | i
SMILES | ST2 inh
CCc1ccc(N(CC)S(=O)(=O)c2cccc3nonc23)cc1 | i
O=[N+]([O-])c1ccc(Sc2c(-c3ccccc3)nc3sccn23)cc1 | 32%*
CC(=O)N1CCc2c(nc(-c3ccncc3)nc2NCc2cc(C)[nH]n2)C1 | i
CCCCN(C)CCCNC(=O)CN1C(=O)/C(=C\c2cccc(Cl)c2)Sc2ccccc21 | 43%*
COc1ccc(CNc2ncnc(NCc3ccc(OC)cc3)c2[N+](=O)[O-])cc1 | i
CCOc1ccc(OCC)c(NS(=O)(=O)c2cccc3cccnc23)c1 | i
CCOC(=O)C1C(=O)C=C(c2ccc(OC)c(OC)c2)CC1c1ccccc1 (stereo not drawn) | i
COc1cc(/C=C2\C(=O)N(c3ccc(C(=O)O)cc3)N=C2C)cc(Cl)c1O | i
CN1CCN(C(=O)CCC2CCCN(C3CCN(c4ccccc4)CC3)C2)CC1 (stereo not drawn) | i
O=[N+]([O-])c1ccccc1C=Nc1ccc2nc(-c3ccccc3)[nH]c2c1 | i
COc1ccc(O)c(C2=Nc3ccccc3N=C(c3ccc(F)cc3)C2)c1 | 32%*
O=C(CN1C(=O)/C(=C\c2cccc(Cl)c2)Sc2ccccc21)NCCN1CCCC1 | i
COc1ccc(/C=C2\N=C(c3ccccc3Br)OC2=O)c(OC)c1OC | i
O=C(Nc1ccccc1[N+](=O)[O-])C1=NN=CC1[N+](=O)[O-] (stereo not drawn) | i
O=C(Nc1cccc2nsnc12)c1ccc(-c2ccc(Br)cc2)o1 | 31%*
Cc1ccccc1C(=O)N1CCN(c2ccc([N+](=O)[O-])c(NC(C)c3ccccc3)c2)CC1 (stereo not drawn) | 38%*
Cc1cc(N(C)C)nc(Nc2ccc(NC(=O)c3ccccc3C(F)(F)F)cc2)n1 | i
O=C(c1ccc2ccccc2c1)C1CCCN(C(=O)c2ccccn2)C1 (stereo not drawn) | i
NC(=NS(=O)(=O)c1cccs1)c1ccccc1 | i
COc1ccc(Nc2cc(C)nc(Nc3ccc(NC(=O)CCC4CCCCC4)cc3)n2)cc1 | 40%*
COc1ccc(CNC(=O)c2cc3cc4ccc(OC)cc4nc3o2)cc1 | i
CN(C)CC1(O)CCCN(C(=O)COc2cccc(F)c2)CC1 (stereo not drawn) | i
CSc1nc2c(c(=O)[nH]1)C(c1ccc(F)cc1)C1=C(CCCC1=O)N2 (stereo not drawn) | i
CC(C)C1NC(=O)CNC(=O)C2CCCN2C(=O)C(Cc2c[nH]c3ccccc23)NC(=O)CNC(=O)C(C(O)c2ccc(O)cc2)NC(=O)CNC1=O (stereo not drawn) | i
COc1ccc(CCn2cnc3sc4c(c3c2=N)CCCC4)cc1OC | i
CCC(Cn1ccnc1)NC(=O)c1ccc2c(c1)nnn2C (stereo not drawn) | i
CN(C)c1nc2c(c(-c3ccccc3CN3CCOCC3)n1)CCCC2 | i
O=C1c2ccc(Oc3cccc([N+](=O)[O-])c3)cc2C(=O)N1c1c[nH]c(=O)[nH]c1=O | 31%*
COc1ccc(C2=Nn3c(nnc3-c3ccccc3Cl)SC2)cc1 | i
CC(=O)c1ccc(NC(=O)O[C@@H]2CO[C@H]3[C@@H]2OC[C@@H]3NC(=O)NC2CCCCC2)cc1 | i
